Several values for one entry are separate records, joined by “and”; a condition that tells them apart may be missing. Equal values may be shown once. Inconclusive results are not listed. Activity calls are given as the source filed them. Unless noted, calls come from the whole dose curve; as a rule, active = well fitted curve in the direction sought with a large enough effect; inconclusive = small, poorly fitted or top-dose-only effect, or another doubt; inactive = no such curve, though single readings can be large; an effect the other way counts as inactive or inconclusive. Where a SMILES comes first, the peptide text is derived from it. The star is where a group is joined. Cbz = O=C(OCc1ccccc1)*
Key:
[1] = molecular target: Cellular tumor antigen p53 (Homo sapiens) (UniProt P04637); test: Primary qHTS for small molecule compounds that upregulate eGFP-tagged delta133p53alpha (in N-terminal) cells. (AID 2060322); details: NCI-H358 eGFP-delta133p53alpha fluorescence, 24 h; activation: stronger effect = higher value;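 note: 0% = DMSO vehicle and 100% = reference activator; nearly all actives have a fitted effect of over 75% in size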
Method in brief: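 NCI-H358 cells pre-induced 24 h with 10 ng/ml doxycycline to express N-terminal eGFP-delta133p53alpha, then dosed 24 h at 37C without doxycycline; fixed, Hoechst-stained, GFP intensity by laser scanning cytometry, normalized to DMSO (0%) and 57.5 uM 5-azacytidine (100%).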

[2] = molecular target: Cellular tumor antigen p53 (Homo sapiens) (UniProt P04637); test: Primary qHTS for small molecule compounds that upregulate eGFP-tagged delta133p53alpha (in C-terminal) cells. (AID 2060324); details: NCI-H358 delta133p53alpha-eGFP (C-terminal tag), GFP fluorescence imaging, 24 h; series mostly up to 57.5 µM; note: potency is the fitted concentration of half-maximal effect
Method in brief: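 NCI-H358 cells pre-induced 24 h with 100 ng/ml doxycycline to express delta133p53alpha-eGFP, then dosed in doxycycline-free medium for 24 h at 37C. Fixed, Hoechst-stained; GFP intensity by laser scanning cytometry, normalized to DMSO wells.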

[3] = molecular target: Aldehyde dehydrogenase, mitochondrial (Homo sapiens) (UniProt P05091); test: qHTS for Inhibitors of the Aldehyde Dehydrogenase Family (ALDH2) Validation screens (AID 2061302; active = well fitted inhibition curve with a large enough effect; title and protocol of this record describe different tests;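 note: plate controls were DMSO vehicle for no effect and maximal DPI positive control response for full effect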); details: ALDH inhibition qHTS; series mostly up to 42.6 µM
[4] = molecular target: Retinaldehyde dehydrogenase 3 (Homo sapiens) (UniProt P47895); test: qHTS for Inhibitors of the Aldehyde Dehydrogenase Family (ALDH1A3) Validation screen (AID 2061312); details: ALDH1A3 enzyme inhibition qHTS validation, fluorescence; series mostly up to 84.7 µM; note: % is set by controls: 0 for no effect and ±100 for the full control effect; nearly all actives have a fitted effect of over 45% in size

Cellular tumor antigen p53 (Homo sapiens), sequence (P04637 whole entry, looked up): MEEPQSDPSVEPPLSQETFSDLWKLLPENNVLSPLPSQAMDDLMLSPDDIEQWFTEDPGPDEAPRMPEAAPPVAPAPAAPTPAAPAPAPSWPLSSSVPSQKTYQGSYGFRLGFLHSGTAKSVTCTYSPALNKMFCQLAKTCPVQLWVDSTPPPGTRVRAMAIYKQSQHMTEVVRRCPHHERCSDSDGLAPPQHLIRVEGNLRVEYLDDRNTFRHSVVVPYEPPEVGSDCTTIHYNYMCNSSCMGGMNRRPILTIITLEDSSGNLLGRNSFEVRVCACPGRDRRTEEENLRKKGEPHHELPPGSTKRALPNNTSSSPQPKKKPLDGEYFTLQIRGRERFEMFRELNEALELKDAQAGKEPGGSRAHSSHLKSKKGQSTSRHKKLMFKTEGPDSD

CNCCC(Oc1ccccc1OC)c1ccccc1 (stereo not given)
inactive: activation [1] -3.68% | Potency [2] | Potency [3] | Potency [4]

COc1cc(CNC(=O)CCCCCCC(C)C)ccc1O
inactive: activation [1] 0.736% | Potency [2] | Potency [3] | Potency [4]

O=C(CCCN1CCC(O)(c2ccc(Cl)cc2)CC1)c1ccc(F)cc1
inactive: activation [1] 37.6% and -8.4% | Potency [2] | Potency [3] | Potency [4]

NC(=O)CNCCC(c1ccccc1)c1ccccc1
inactive: activation [1] -18.2% | Potency [2] | Potency [3] | Potency [4]

NC(N)=NCc1cccc(I)c1
inactive: activation [1] -18.3% | Potency [2] | Potency [3] | Potency [4]

CCn1c(=O)[nH]c2cc(Cl)c(Cl)cc21
inactive: activation [1] -55.4% | Potency [2] | Potency [3] | Potency [4]

CSC(N)=NCCC[C@H](N)C(=O)O
inactive: activation [1] 3.33% | Potency [2] | Potency [3] | Potency [4]

S=C(S)OC1CC2CC1C1CCCC21 (stereo not given)
inactive: activation [1] -23.4% | Potency [2] | Potency [3] | Potency [4]

CC(C)[C@H](NC(=O)OCc1ccccc1)C(=O)N[C@H](C=O)Cc1ccccc1 (Cbz-Val-Phe-aldehyde)
inactive: activation [1] -5.34% | Potency [2] | Potency [3] | Potency [4]

NCC(O)(CS(=O)(=O)O)c1ccc(Cl)cc1 (stereo not given)
inactive: activation [1] -28.8% | Potency [2] | Potency [3] | Potency [4]

CNC(=O)[C@H]1O[C@@H](n2cnc3c(NCc4ccc(N)cc4)ncnc32)[C@H](O)[C@@H]1O
inactive: activation [1] -32.5% | Potency [2] | Potency [3] | Potency [4]

CCOC(=O)C12CC1/C(=N/O)c1ccccc1O2 (stereo not given)
inactive: activation [1] -19.2% | Potency [2] | Potency [3] | Potency [4]

COc1cc2nc(N3CCN(C(=O)C4COc5ccccc5O4)CC3)nc(N)c2cc1OC (stereo not given)
inactive: activation [1] 6.69% and -16.6% and -33.1% | Potency [2] | Potency [3] | Potency [4]

CC[C@H](NC(=O)c1c(C)c(-c2ccccc2)nc2ccccc12)c1ccccc1
inactive: activation [1] -16.3% | Potency [2] | Potency [3] | Potency [4]

C[C@]12C[C@H](O)[C@H]3[C@@H](CCC4=CC(=O)CC[C@@]43C)[C@@H]1CC[C@@H]2C(=O)CO
inactive: activation [1] -5.02% and -5.37% | Potency [2] | Potency [3] | Potency [4]

Clc1nccc2c1ccc1ccccc12
inactive: activation [1] -42.2% | Potency [2] | Potency [3] | Potency [4]

CNc1ncnc2c1ncn2[C@@H]1O[C@H](CO)[C@@H](O)[C@H]1O
inactive: activation [1] 5.48% | Potency [2] | Potency [3] | Potency [4]

O=C(O)CCC(=O)N1CCCC1C(=O)O (stereo not given)
inactive: activation [1] 8.81% | Potency [2] | Potency [3] | Potency [4]

CC(C)NCC(O)COc1ccc(COCCOC(C)C)cc1 (stereo not given)
inactive: activation [1] -8.37% and -9.29% and -8.52% | Potency [2] | Potency [3] | Potency [4]

CC(=O)SC1CC2=CC(=O)CC[C@]2(C)C2CC[C@@]3(C)C(CC[C@@]34CCC(=O)O4)C12 (stereo not given in full)
inactive: activation [1] -47.2% | Potency [2] | Potency [3] | Potency [4]

OC[C@H]1O[C@@H](n2cnc3c(NC4CCCCC4)ncnc32)[C@H](O)[C@@H]1O
inactive: activation [1] 5.46% | Potency [2] | Potency [3] | Potency [4]

C#CCn1c(=O)c2c(ncn2C)n(C)c1=O
inactive: activation [1] -14.7% | Potency [2] | Potency [3] | Potency [4]

CCc1cccc2c3c([nH]c12)C(CC)(CC(=O)O)OCC3 (stereo not given)
inactive: activation [1] -0.565% and -1.6% | Potency [2] | Potency [3] | Potency [4]

CC1(C)CCC(NC(=O)[C@@H](N)CCC(=O)O)CC1
inactive: activation [1] -8.15% | Potency [2] | Potency [3] | Potency [4]

CC(=O)O[C@H]1Cc2ccccc2N(C(N)=O)c2ccccc21
inactive: activation [1] 5.86% | Potency [2] | Potency [3] | Potency [4]

Nc1ncnc2c1ncn2C1CCCO1 (stereo not given)
inactive: activation [1] 9.27% | Potency [2] | Potency [3] | Potency [4]

CC(C)[C@@H]1CC[C@@H](C)C[C@@H]1P(=O)(c1ccccc1)c1ccccc1
inactive: activation [1] -3.04% | Potency [2] | Potency [3] | Potency [4]

NC[C@@H]1O[C@H](c2ccccc2)Cc2c1ccc(O)c2O
inactive: activation [1] 5.43% | Potency [2] | Potency [3] | Potency [4]

O=C(c1ccc(OCCCc2cnc[nH]2)cc1)C1CC1
inactive: activation [1] 6.88% | Potency [2] | Potency [3] | Potency [4]

Cn1c(=O)[nH]c2ncn(C)c2c1=O
inactive: activation [1] -21.1% | Potency [2] | Potency [3] | Potency [4]

C=C(C)C1CC=C(C(=O)O)CC1 (stereo not given)
inactive: activation [1] -6.28% | Potency [2] | Potency [3] | Potency [4]

CN(C)CCC=C1c2ccccc2CCc2ccccc21
inactive: activation [1] -12.6% and -30.9% | Potency [2] | Potency [3] | Potency [4]

C=C1C[C@@]23CC[C@H]4[C@@](C)(CCC[C@@]4(C)C(=O)O)[C@@H]2CC[C@]1(O)C3
inactive: activation [1] 9.04% | Potency [2] | Potency [3] | Potency [4]

OC[C@H]1O[C@@H](n2cnc3c(NC4CCCC4)ncnc32)[C@H](O)[C@@H]1O
inactive: activation [1] -30.9% | Potency [2] | Potency [3] | Potency [4]

C#CC(N)CCC(=O)O (stereo not given)
inactive: activation [1] -41.5% | Potency [2] | Potency [3] | Potency [4]

CC(/C=C/c1cccc(Oc2ccc(F)cc2)c1)N(O)C(N)=O (stereo not given)
inactive: activation [1] -36% | Potency [2] | Potency [3] | Potency [4]

COc1cc(C(O)CO)ccc1O (stereo not given)
inactive: activation [1] -14% | Potency [2] | Potency [3] | Potency [4]

C[C@H]1CC2C3CCC4=CC(=O)C=C[C@]4(C)[C@@]3(Cl)[C@@H](O)C[C@]2(C)[C@@]1(O)C(=O)CO (stereo not given in full)
inactive: activation [1] -21.3% | Potency [2] | Potency [3] | Potency [4]

COc1ccc(/C=C2\COc3ccc(C)cc3C2=O)cc1O
active: Potency [2] 13.5 µM
inactive: activation [1] -71.5% | Potency [3] | Potency [4]

CCCCNc1ccc(C(=O)OCCN(C)C)cc1
inactive: activation [1] -9.6% and 10.7% | Potency [2] | Potency [3] | Potency [4]

COCCOc1cc2nc[nH]c(=O)c2cc1OCCOC
inactive: activation [1] -30.8% | Potency [2] | Potency [3] | Potency [4]

CC(=O)c1ccc(S(=O)(=O)NC(=O)NC2CCCCC2)cc1
inactive: activation [1] 3.35% and -2.1% | Potency [2] | Potency [3] | Potency [4]

CCCCCCCCCCC/C=C\C(C)(C)/C=C\CCCC(=O)O
inactive: activation [1] -22.9% | Potency [2] | Potency [3] | Potency [4]

CC(C)(C)NCC(O)c1cc(O)cc(O)c1 (stereo not given)
inactive: activation [1] 2.51% and 8.65% | Potency [2] | Potency [3] | Potency [4]

CC(CCc1ccc(O)cc1)NCCc1ccc(O)c(O)c1 (stereo not given)
inactive: activation [1] 23.7% and -15.1% and -3.75% | Potency [2] | Potency [3] | Potency [4]

C=CCc1ccccc1OCC(O)CNC(C)C (stereo not given)
inactive: activation [1] 2.82% and -28% | Potency [2] | Potency [3] | Potency [4]

O=[N+]([O-])c1cccc2cn[nH]c12
inactive: activation [1] -32.7% | Potency [2] | Potency [3] | Potency [4]

COc1cc(CC(=O)O)ccc1O
inactive: activation [1] -3.12% | Potency [2] | Potency [3] | Potency [4]

CCCCCCCCCCC(C)(C)C(=O)Nc1c(OC)cc(OC)cc1OC
inactive: activation [1] -40.6% | Potency [2] | Potency [3] | Potency [4]

CSc1ccccc1N1CCN(CCCCCC(=O)NC2CCCc3ccccc32)CC1 (stereo not given)
inactive: activation [1] -61.7% | Potency [2] | Potency [3] | Potency [4]

C[C@]12CC[C@@H]3c4ccc(O)cc4CC[C@H]3[C@@H]1CCC2=O
inactive: activation [1] 11.7% | Potency [2] | Potency [3] | Potency [4]

CC(C(=O)O)c1ccc(CC2CCCC2=O)cc1 (stereo not given)
inactive: activation [1] -10% and 11.7% | Potency [2] | Potency [3] | Potency [4]

NCCS
inactive: activation [1] -9.6% and 3.67% | Potency [2] | Potency [3] | Potency [4]

CN1CC(O)C(O)C(O)C1CO (stereo not given)
inactive: activation [1] 9.95% | Potency [2] | Potency [3] | Potency [4]

O=C(O)C1=CCNCC1
inactive: activation [1] -0.576% | Potency [2] | Potency [3] | Potency [4]

CCCC(CCC)C(=O)OC1CC2CCC(C1)[N+]2(C)C (stereo not given)
inactive: activation [1] -17.7% | Potency [2] | Potency [3] | Potency [4]

Cc1nc2ccccn2c(=O)c1CCN1CCC(C(=O)c2ccc(F)cc2)CC1
inactive: activation [1] 0.565% and -12% | Potency [2] | Potency [3] | Potency [4]

CCCOC(=O)c1c(-c2ccccc2)nc(CC)c(C(=O)SCC)c1CCC
inactive: activation [1] -30.9% | Potency [2] | Potency [3] | Potency [4]

C[N+](C)(C)CCCCCC[N+](C)(C)C
inactive: activation [1] -20.9% and 7.49% and -11.5% | Potency [2] | Potency [3] | Potency [4]

CCCOc1ccccc1-c1nc2n[nH]nc2c(=O)[nH]1
inactive: activation [1] -19.5% | Potency [2] | Potency [3] | Potency [4]

OCCN1CCN(CCCN2c3ccccc3Sc3ccc(Cl)cc32)CC1
inactive: activation [1] -6.69% and -35.6% | Potency [2] | Potency [3] | Potency [4]

CCn1ccnc1CC1COc2ccccc2O1 (stereo not given)
inactive: activation [1] -21.8% and 27.7% | Potency [2] | Potency [3] | Potency [4]

COc1ccc2c(c1)c(CC(=O)O)c(C)n2Cc1ccc(Cl)cc1
inactive: activation [1] -32.5% | Potency [2] | Potency [3] | Potency [4]

COC(=O)C1=C(C)NC(C)=C([N+](=O)[O-])C1c1ccccc1C(F)(F)F (stereo not given)
inactive: activation [1] -39.9% | Potency [2] | Potency [3] | Potency [4]

C=CC(C)=C[C@@]1(C)SC(=O)C(C)=C1O
inactive: activation [1] 0.958% | Potency [2] | Potency [3] | Potency [4]
